# Laboratory results as given in PubChem BioAssay (EPA / NIEHS).
# Inconclusive results are not listed. Activity calls are given as the source filed them. Rule for the calls, unless noted: active = hit-call score of the fitted dose curve at least 0.9, where 1 is the maximum; inactive = score below 0.9.
# How the values were obtained:
# [1] = BSK_3C_uPAR: BioMAP Diversity Plus: 3C Assay for Urokinase-type plasminogen activator receptor (uPAR) Biomarker Activity (AID 2282998); conditions: BioMAP 3C HUVEC, uPAR biomarker ELISA; actives raise or lower the signal
# Procedure, shortened: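 Values derive from bidirectional curve fitting relative to DMSO, which served as baseline of activity. uPAR was measured by ELISA in human umbilical vein endothelial primary cultures 24 h after compound addition.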
# [2] = BSK_3C_VCAM1: BioMAP Diversity Plus: 3C Assay for Vascular cell adhesion molecule 1 (VCAM1) Biomarker Activity (AID 2282999); conditions: BioMAP 3C HUVEC, VCAM1 ELISA, cytokine-stimulated; actives raise or lower the signal
# Procedure, shortened: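 Endothelial cells from human umbilical vein are treated with test chemical. At 24 h, VCAM-1 is measured by ELISA, and responses in either direction are fitted relative to DMSO.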
# [3] = BSK_4H_Eotaxin3: BioMAP Diversity Plus: 4H Assay for Eotaxin 3 Biomarker Activity (AID 2283000); conditions: primary human endothelial cells (HUVEC); actives raise or lower the signal;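 for outcome: CCL26 protein level quantified by ELISA in parallel with SRB cytotoxicity check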
# Procedure, shortened: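 HUVEC, 24 h post-dose, ELISA for Eotaxin-3/CCL26. Gain or loss of signal fitted bidirectionally vs DMSO baseline.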
# [4] = read-out: Intercellular Adhesion Molecule 1 (ICAM1), ICAM1 (gene 3383); test: BSK_3C_ICAM1: BioMAP Diversity Plus: 3C Assay for Intercellular Adhesion Molecule 1 (ICAM1) Biomarker Activity (AID 2283003); conditions: primary human endothelial cells (HUVEC); actives raise or lower the signal
# Procedure, shortened: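 Primary human umbilical vein endothelial cells in the BioMAP 3C system were exposed to chemicals for 24 h, then ICAM-1 was quantified by ELISA. Activity was fitted bidirectionally against the DMSO negative control baseline.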
# [5] = target: human Retinoic Acid Receptor beta (RARb), RARB (gene 5915) (UniProt P10826); test: ATG_RARb_TRANS: Attagene TRANS-FACTORIAL HepG2 Assay for human Retinoic Acid Receptor beta (AID 2283004; active = hit-call score of the fitted dose curve at least 0.9, where 1 is the maximum)
# Chain of human Retinoic Acid Receptor beta (RARb), RARB (gene 5915) (P10826 whole entry, looked up, the tested form may be a part): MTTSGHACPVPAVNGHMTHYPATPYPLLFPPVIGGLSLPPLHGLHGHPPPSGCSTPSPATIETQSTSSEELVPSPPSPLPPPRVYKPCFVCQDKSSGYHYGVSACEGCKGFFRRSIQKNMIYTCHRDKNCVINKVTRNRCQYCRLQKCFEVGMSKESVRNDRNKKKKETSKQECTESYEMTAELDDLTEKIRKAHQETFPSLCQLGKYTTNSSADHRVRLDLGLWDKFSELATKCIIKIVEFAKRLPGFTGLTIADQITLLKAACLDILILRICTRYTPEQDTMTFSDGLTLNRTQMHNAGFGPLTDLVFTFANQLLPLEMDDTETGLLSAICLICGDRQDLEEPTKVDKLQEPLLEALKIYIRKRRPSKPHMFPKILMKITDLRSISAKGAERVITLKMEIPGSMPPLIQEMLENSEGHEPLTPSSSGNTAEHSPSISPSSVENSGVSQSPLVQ
# Procedure, shortened: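 HepG2 cells transiently transfected with multiplexed GAL4-UAS reporter units expressing chimeric NR–Gal4 fusions; 24 h compound exposure. Reporter mRNA quantified by RT-PCR, 6-FAM labelling, HpaI digestion and capillary electrophoresis; gain-of-signal fitted against DMSO baseline.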
# [6] = target: Retinoic acid receptor alpha (Homo sapiens) (UniProt P10276); test: ATG_RARa_TRANS: Attagene TRANS-FACTORIAL HepG2 Assay for human Retinoic Acid Receptor alpha (RARa) (AID 2283005; active = hit-call score of the fitted dose curve at least 0.9, where 1 is the maximum)
# Procedure, shortened: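 Reporter transcripts, measured by RT-PCR with fluorescent labeling and capillary electrophoresis after 24 h dosing, reflect activity of an exogenous human RARa–GAL4 fusion in transiently transfected HepG2. Fitted for increase relative to DMSO.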
# [7] = target: Peroxisome proliferator-activated receptor gamma (Homo sapiens) (UniProt P37231); test: ATG_PPARg_TRANS: Attagene TRANS-FACTORIAL HepG2 Assay for human Peroxisome Proliferator-activated Receptor-gamma (PPARg) (AID 2283007; active = hit-call score of the fitted dose curve at least 0.9, where 1 is the maximum)
# Chain of Peroxisome proliferator-activated receptor gamma (Homo sapiens) (P37231 whole entry, looked up, the tested form may be a part): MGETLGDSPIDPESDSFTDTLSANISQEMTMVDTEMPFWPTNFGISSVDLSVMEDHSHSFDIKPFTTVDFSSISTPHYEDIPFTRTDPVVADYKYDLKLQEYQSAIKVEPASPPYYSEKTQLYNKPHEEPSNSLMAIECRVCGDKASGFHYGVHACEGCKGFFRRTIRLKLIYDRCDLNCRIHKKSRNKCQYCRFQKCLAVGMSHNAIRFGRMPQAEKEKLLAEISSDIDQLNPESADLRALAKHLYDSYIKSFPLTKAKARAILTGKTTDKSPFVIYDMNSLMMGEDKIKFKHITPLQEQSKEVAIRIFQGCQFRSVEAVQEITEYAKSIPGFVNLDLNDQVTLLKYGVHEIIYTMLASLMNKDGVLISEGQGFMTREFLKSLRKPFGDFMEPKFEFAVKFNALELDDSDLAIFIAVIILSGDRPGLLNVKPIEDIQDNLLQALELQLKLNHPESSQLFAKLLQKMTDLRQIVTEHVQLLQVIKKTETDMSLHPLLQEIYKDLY
# Procedure, shortened: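 HepG2 cells transiently transfected with multiplexed GAL4-UAS reporter units and exogenous chimeric NR-Gal4 proteins; reporter mRNA quantified after 24 h compound exposure by RT-PCR, fluorescent labelling, HpaI digestion and capillary electrophoresis; gain-of-signal fitted versus DMSO baseline.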
# [8] = target: Nuclear receptor subfamily 1 group I member 2 (Homo sapiens) (UniProt O75469); test: ATG_PXR_TRANS: Attagene TRANS-FACTORIAL HepG2 Assay for human Pregnane X Receptor (PXR) (AID 2283008; active = hit-call score of the fitted dose curve at least 0.9, where 1 is the maximum)
# Chain of Nuclear receptor subfamily 1 group I member 2 (Homo sapiens) (O75469 whole entry, looked up, the tested form may be a part): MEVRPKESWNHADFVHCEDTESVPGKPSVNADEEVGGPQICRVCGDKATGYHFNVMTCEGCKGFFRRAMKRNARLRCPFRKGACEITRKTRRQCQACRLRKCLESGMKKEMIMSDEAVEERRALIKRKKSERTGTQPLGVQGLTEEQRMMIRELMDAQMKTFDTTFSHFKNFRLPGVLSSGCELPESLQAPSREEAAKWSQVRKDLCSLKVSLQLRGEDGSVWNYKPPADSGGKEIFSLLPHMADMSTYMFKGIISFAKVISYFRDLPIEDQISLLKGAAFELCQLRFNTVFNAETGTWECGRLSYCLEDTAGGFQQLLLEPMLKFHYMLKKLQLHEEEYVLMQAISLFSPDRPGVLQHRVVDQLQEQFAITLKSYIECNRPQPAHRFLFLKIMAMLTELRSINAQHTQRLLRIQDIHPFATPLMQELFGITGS
# Procedure, shortened: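 HepG2 cells transiently transfected with multiple reporter units, here a PXR-GAL4 chimera driving a GAL4-UAS reporter; 24 h compound exposure. Reporter mRNA measured by RT-PCR, FAM labelling and capillary electrophoresis; gain of signal fitted against DMSO baseline.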
# [9] = target: human Retinoic Acid Receptor gamma (RARg), RARG (gene 5916) (UniProt P13631); test: ATG_RARg_TRANS: Attagene TRANS-FACTORIAL HepG2 Assay for human Retinoic Acid Receptor gamma (RARg) (AID 2283009; active = hit-call score of the fitted dose curve at least 0.9, where 1 is the maximum)
# Chain of human Retinoic Acid Receptor gamma (RARg), RARG (gene 5916) (P13631 whole entry, looked up, the tested form may be a part): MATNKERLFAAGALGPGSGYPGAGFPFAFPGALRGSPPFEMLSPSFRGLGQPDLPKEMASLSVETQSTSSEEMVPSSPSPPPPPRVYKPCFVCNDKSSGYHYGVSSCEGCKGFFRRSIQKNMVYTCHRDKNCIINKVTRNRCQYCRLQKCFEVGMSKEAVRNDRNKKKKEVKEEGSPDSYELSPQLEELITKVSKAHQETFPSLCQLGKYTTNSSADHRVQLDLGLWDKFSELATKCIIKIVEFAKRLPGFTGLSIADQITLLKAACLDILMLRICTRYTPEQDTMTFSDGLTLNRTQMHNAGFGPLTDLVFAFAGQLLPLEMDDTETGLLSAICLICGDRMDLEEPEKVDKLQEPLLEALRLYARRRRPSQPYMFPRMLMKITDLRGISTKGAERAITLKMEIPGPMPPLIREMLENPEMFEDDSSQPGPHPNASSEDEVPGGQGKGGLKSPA
# Procedure, shortened: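 HepG2 cells transiently transfected with multiplexed reporter units expressing chimeric RARg-GAL4 and GAL4-UAS-driven reporters; 24 h compound exposure. Reporter mRNA quantified by RT-PCR with fluorescent labelling and capillary electrophoresis; gain-of-signal fitted relative to DMSO baseline.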
# [10] = target: human RAR-related Orphan Receptor beta (RORb), RORB (gene 6096) (UniProt Q92753); test: ATG_RORb_TRANS: Attagene TRANS-FACTORIAL HepG2 Assay for human RAR-related Orphan Receptor beta (RORb) (AID 2283010; active = hit-call score of the fitted dose curve at least 0.9, where 1 is the maximum)
# Chain of human RAR-related Orphan Receptor beta (RORb), RORB (gene 6096) (Q92753 whole entry, looked up, the tested form may be a part): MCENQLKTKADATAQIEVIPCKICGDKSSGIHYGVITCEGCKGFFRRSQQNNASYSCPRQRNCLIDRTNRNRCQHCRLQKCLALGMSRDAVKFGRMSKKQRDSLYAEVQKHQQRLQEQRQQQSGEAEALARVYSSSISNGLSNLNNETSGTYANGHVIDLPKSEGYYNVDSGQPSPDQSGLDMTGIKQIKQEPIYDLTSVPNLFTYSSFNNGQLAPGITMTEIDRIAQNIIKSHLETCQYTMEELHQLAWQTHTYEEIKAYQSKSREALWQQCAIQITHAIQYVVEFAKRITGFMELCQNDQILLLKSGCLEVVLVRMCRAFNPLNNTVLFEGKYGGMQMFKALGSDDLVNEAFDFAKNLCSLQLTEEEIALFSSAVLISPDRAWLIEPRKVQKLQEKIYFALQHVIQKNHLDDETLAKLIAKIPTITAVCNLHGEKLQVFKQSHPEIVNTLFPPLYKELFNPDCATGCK
# Procedure, shortened: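 HepG2 cells were transiently transfected with multiplexed GAL4-UAS reporter units expressing chimeric nuclear receptor–GAL4 proteins, then dosed for 24 h. Reporter mRNA was quantified by RT-PCR with fluorescent labelling and capillary electrophoresis; gain of signal was fitted relative to DMSO.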
# [11] = target: Retinoic acid receptor RXR-alpha (Homo sapiens) (UniProt P19793); test: ATG_RXRa_TRANS: Attagene TRANS-FACTORIAL HepG2 Assay for human Retinoid X Receptor alpha (RXRa) (AID 2283012; active = hit-call score of the fitted dose curve at least 0.9, where 1 is the maximum)
# Chain of Retinoic acid receptor RXR-alpha (Homo sapiens) (P19793 whole entry, looked up, the tested form may be a part): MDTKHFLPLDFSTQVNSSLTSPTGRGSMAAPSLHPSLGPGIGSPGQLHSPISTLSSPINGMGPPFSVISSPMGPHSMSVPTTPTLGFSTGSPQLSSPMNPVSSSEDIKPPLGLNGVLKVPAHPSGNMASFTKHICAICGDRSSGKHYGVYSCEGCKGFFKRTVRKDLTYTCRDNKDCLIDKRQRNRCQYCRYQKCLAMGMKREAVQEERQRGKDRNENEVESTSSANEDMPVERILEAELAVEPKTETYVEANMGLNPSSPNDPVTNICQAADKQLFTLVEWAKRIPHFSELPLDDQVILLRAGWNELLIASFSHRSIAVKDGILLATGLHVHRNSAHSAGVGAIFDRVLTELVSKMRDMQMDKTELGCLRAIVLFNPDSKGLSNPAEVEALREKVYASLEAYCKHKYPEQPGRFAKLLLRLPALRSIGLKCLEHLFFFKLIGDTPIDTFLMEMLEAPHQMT
# Procedure, shortened: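 HepG2 cells transiently transfected with multiplexed GAL4-UAS reporter units and chimeric NR-GAL4 fusions, dosed 24 h. Reporter mRNA measured by RT-PCR, FAM labelling, HpaI digestion and capillary electrophoresis; gain-of-signal fitted relative to DMSO baseline.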
# [12] = target: human Retinoid X Receptor beta (RXRb), RXRB (gene 6257) (UniProt P28702); test: ATG_RXRb_TRANS: Attagene TRANS-FACTORIAL HepG2 Assay for human Retinoid X Receptor beta (RXRb) (AID 2283013; active = hit-call score of the fitted dose curve at least 0.9, where 1 is the maximum)
# Chain of human Retinoid X Receptor beta (RXRb), RXRB (gene 6257) (P28702 whole entry, looked up, the tested form may be a part): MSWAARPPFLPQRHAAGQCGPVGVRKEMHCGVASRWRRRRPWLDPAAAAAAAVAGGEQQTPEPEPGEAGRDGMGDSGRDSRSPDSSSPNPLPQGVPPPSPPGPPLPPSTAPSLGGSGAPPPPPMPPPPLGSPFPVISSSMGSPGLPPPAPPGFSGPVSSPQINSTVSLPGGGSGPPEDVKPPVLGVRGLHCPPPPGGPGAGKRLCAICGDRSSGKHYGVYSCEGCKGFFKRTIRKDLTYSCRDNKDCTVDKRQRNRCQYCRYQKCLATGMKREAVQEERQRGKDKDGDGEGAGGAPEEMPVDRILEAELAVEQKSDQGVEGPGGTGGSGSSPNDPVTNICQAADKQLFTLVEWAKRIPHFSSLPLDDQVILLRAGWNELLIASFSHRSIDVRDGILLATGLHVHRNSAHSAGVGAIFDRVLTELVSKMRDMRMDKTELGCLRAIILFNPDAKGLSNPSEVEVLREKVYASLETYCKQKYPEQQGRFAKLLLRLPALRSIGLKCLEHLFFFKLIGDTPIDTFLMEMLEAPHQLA
# Procedure, shortened: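 HepG2 cells transiently transfected with multiplexed reporter units driven by GAL4-UAS and exogenous chimeric NR-Gal4 proteins; treated 24 h. Reporter mRNA measured by RT-PCR, 6-FAM labelling and capillary electrophoresis; gain-of-signal fitted versus DMSO baseline.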
# [13] = read-out: E-selectin (Homo sapiens) (UniProt P16581); test: BSK_3C_Eselectin: BioMAP Diversity Plus: 3C Assay for Eselectin Biomarker Activity (AID 2283015); conditions: primary human endothelial cells (HUVEC); actives raise or lower the signal;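 for outcome: cell surface E-selectin protein quantified by ELISA 24 h after dosing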
# Procedure, shortened: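 Primary human umbilical vein endothelial cells (3C system) were dosed with chemical and cell-surface E-selectin measured by ELISA 24 h later. Bidirectional curve fitting used DMSO as negative control and baseline.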
# [14] = read-out: Interleukin-1 alpha (IL1a), IL1A (gene 3552); test: BSK_BE3C_IL1a: BioMAP Diversity Plus: BE3C Assay for Interleukin-1 alpha (IL1a) Biomarker Activity (AID 2283016); conditions: primary human bronchial epithelial cells; actives raise or lower the signal
# Procedure, shortened: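 Human primary bronchial epithelial cells (BE3C system) were dosed with compound and IL-1a measured by ELISA 24 h later. Activity was fitted bidirectionally against DMSO baseline; cytotoxicity was tracked in parallel cultures by SRB total-protein staining.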
# [15] = read-out: Monocyte Chemoattractant Protein-1 (MCP1), CCL2 (gene 6347); test: BSK_3C_MCP1: BioMAP Diversity Plus: 3C Assay for Monocyte Chemoattractant Protein-1 (MCP1) Biomarker Activity (AID 2283017); conditions: primary human endothelial cells (HUVEC); actives raise or lower the signal
# Procedure, shortened: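 Primary human umbilical vein endothelial cells (3C system) were exposed to test chemical for 24 h, after which MCP-1 was quantified by ELISA. Activity was fitted bidirectionally against DMSO as negative control and baseline.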
# [16] = read-out: Monocyte Chemoattractant Protein-1 (MCP1), CCL2 (gene 6347); test: BSK_4H_MCP1: BioMAP Diversity Plus: 4H Assay for Monocyte Chemoattractant Protein-1 (MCP1) Biomarker Activity (AID 2283018); conditions: primary human endothelial cells (HUVEC); actives raise or lower the signal
# Procedure, shortened: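 Human umbilical vein endothelial cells (4H system) dosed with chemical; MCP-1 measured by ELISA 24 h after dosing. Bidirectional curve fitting against DMSO negative control as baseline; parallel SRB total-protein staining tracks overt cytotoxicity.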
# [17] = target: human Peroxisome Proliferator-activated Receptor alpha (PPARa), PPARA (gene 5465) (UniProt Q07869); test: ATG_PPARa_TRANS: Attagene TRANS-FACTORIAL HepG2 Assay for human Peroxisome Proliferator-activated Receptor alpha (PPARa) (AID 2283001; active = hit-call score of the fitted dose curve at least 0.9, where 1 is the maximum)
# Chain of human Peroxisome Proliferator-activated Receptor alpha (PPARa), PPARA (gene 5465) (Q07869 whole entry, looked up, the tested form may be a part): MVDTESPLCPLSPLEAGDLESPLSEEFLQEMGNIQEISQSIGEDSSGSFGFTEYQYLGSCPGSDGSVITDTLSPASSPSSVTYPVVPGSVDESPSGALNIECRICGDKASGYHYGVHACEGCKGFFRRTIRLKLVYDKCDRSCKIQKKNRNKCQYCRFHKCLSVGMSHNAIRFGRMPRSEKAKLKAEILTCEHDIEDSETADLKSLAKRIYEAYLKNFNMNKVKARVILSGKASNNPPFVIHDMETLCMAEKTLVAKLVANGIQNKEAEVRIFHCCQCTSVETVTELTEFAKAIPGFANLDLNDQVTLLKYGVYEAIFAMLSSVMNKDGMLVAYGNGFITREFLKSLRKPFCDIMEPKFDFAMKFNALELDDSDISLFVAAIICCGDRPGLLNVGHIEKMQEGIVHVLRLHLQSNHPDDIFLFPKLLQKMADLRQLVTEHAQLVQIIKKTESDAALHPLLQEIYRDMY
# Procedure, shortened: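 Reporter transcripts from GAL4-UAS units in transfected HepG2 were quantified 24 h after dosing. Detection used reverse transcription, PCR, fluorescent primer extension and capillary electrophoresis, with DMSO as baseline.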
# [18] = BSK_3C_Proliferation: Cell Proliferation Assessment in the BioMAP Diversity Plus: 3C Assay (AID 2283006); conditions: primary human endothelial cells (HUVEC);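 for AC50: potency may reflect either rise or fall in cell number versus DMSO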
# Procedure, shortened: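 Human umbilical vein endothelial cells were grown sub-confluent and exposed to chemical for 48 h, then fixed with 10% TCA and stained with 0.1% sulforhodamine B; absorbance at 560 nm gave relative cell number, fitted bidirectionally against DMSO baseline.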
# [19] = target: human Thyroid Receptor alpha (THRa1), THRA (gene 7067) (UniProt P10827); test: ATG_THRa1_TRANS: Attagene TRANS-FACTORIAL HepG2 Assay for human Thyroid Receptor alpha (THRa1) (AID 2283014; active = hit-call score of the fitted dose curve at least 0.9, where 1 is the maximum)
# Chain of human Thyroid Receptor alpha (THRa1), THRA (gene 7067) (P10827 whole entry, looked up, the tested form may be a part): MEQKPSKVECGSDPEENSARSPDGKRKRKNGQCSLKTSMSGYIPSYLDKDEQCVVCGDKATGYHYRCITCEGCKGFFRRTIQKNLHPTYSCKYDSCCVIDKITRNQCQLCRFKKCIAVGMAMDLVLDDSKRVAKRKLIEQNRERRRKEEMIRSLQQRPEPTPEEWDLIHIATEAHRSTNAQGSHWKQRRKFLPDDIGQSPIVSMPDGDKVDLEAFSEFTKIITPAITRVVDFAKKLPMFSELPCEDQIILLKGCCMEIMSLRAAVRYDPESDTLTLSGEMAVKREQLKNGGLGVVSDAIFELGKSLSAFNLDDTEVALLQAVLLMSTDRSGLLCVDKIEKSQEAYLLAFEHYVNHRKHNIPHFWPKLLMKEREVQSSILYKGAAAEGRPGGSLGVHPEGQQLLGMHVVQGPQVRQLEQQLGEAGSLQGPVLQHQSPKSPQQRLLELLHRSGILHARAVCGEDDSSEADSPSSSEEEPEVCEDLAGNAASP
# Procedure, shortened: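 HepG2 cells transiently transfected with multiplexed GAL4-UAS reporter units for exogenous chimeric THRa1-Gal4; reporter mRNA measured 24 h after dosing by RT-PCR, 6-FAM labelling, HpaI digestion and capillary electrophoresis. Gain-of-signal fitted versus DMSO baseline.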
# [20] = target: human RAR-related Orphan Receptor gamma (RORg), RORC (gene 6097) (UniProt P51449); test: ATG_RORg_TRANS: Attagene TRANS-FACTORIAL HepG2 Assay for human RAR-related Orphan Receptor gamma (RORg) (AID 2283011; active = hit-call score of the fitted dose curve at least 0.9, where 1 is the maximum)
# Procedure, shortened: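 Readout: reporter transcript induction (RT-PCR, fluorescent primer extension, capillary electrophoresis) after 24 h compound exposure of transiently transfected HepG2 cells carrying a RORg-Gal4 chimera and GAL4-UAS reporters; DMSO served as baseline, with increasing signal fitted.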
# Chain of E-selectin (Homo sapiens) (P16581 whole entry, looked up): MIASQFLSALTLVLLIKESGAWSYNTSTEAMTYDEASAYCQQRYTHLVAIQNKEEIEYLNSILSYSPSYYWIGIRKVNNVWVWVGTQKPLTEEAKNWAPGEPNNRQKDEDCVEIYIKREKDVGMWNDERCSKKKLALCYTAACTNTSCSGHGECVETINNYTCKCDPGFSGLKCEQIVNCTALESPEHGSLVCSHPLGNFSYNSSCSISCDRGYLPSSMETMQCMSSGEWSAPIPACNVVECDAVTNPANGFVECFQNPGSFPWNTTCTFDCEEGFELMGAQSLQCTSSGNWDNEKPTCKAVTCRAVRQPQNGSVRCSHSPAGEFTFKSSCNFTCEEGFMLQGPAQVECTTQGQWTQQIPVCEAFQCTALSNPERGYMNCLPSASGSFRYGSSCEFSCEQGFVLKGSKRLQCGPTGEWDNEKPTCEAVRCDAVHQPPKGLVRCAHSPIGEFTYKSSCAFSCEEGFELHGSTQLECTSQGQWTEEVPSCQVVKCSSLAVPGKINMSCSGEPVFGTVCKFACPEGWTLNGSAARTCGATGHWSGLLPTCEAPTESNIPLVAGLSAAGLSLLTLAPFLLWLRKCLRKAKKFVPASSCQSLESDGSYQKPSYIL
structure (smiles),measurement,setting,value
CC1(C)C(C=C(Cl)Cl)C1C(=O)OC(C#N)c1cccc(Oc2ccccc2)c1 (stereo not given),AC50,[1],13.9 µM (active)
same,outcome,[2],inactive
same,outcome,[3],inactive
same,outcome,[4],inactive
same,outcome,[5],inactive
same,outcome,[6],inactive
same,AC50,[7],17.9 µM (active)
same,AC50,[8],9.82 µM (active)
same,outcome,[9],inactive
same,outcome,[10],inactive
same,outcome,[11],inactive
same,outcome,[12],inactive
same,outcome,[13],inactive
same,outcome,[14],inactive
same,outcome,[15],inactive
same,AC50,[16],9.17 µM (active)
CCCN(CC)CC1COC2(CCC(C(C)(C)C)CC2)O1 (stereo not given),outcome,[1],inactive
same,outcome,[2],inactive
same,outcome,[3],inactive
same,outcome,[17],inactive
same,outcome,[4],inactive
same,outcome,[18],inactive
same,outcome,[8],inactive
same,outcome,[9],inactive
same,outcome,[10],inactive
same,outcome,[11],inactive
same,outcome,[12],inactive
same,outcome,[19],inactive
same,outcome,[13],inactive
same,outcome,[14],inactive
same,outcome,[15],inactive
same,outcome,[16],inactive
CC(C)C1(C)N=C(c2ncccc2C(=O)O)NC1=O (stereo not given),outcome,[1],inactive
same,outcome,[2],inactive
same,outcome,[3],inactive
same,outcome,[17],inactive
same,outcome,[4],inactive
same,outcome,[18],inactive
same,outcome,[7],inactive
same,outcome,[10],inactive
same,outcome,[20],inactive
same,outcome,[11],inactive
same,outcome,[13],inactive
same,outcome,[14],inactive
same,outcome,[15],inactive
same,outcome,[16],inactive
CCC(C)n1c(=O)[nH]c(C)c(Br)c1=O (stereo not given),outcome,[1],inactive
same,outcome,[2],inactive
same,outcome,[3],inactive
same,outcome,[17],inactive
same,outcome,[4],inactive
same,outcome,[18],inactive
same,outcome,[8],inactive
same,outcome,[10],inactive
same,outcome,[11],inactive
same,outcome,[12],inactive
same,outcome,[19],inactive
same,outcome,[13],inactive
same,outcome,[14],inactive
same,outcome,[15],inactive
same,outcome,[16],inactive
CC(C)N1C(=O)N(c2ccccc2)CSC1=NC(C)(C)C,AC50,[1],30.4 µM (active)
same,AC50,[2],32 µM (active)
same,AC50,[3],31.2 µM (active)
same,outcome,[4],inactive
same,AC50,[18],16.4 µM (active)
same,outcome,[7],inactive
same,outcome,[8],inactive
same,outcome,[10],inactive
same,outcome,[11],inactive
same,outcome,[19],inactive
same,AC50,[13],16 µM (active)
same,outcome,[14],inactive
same,AC50,[15],31.3 µM (active)
same,AC50,[16],30.4 µM (active)
